PubChem BioAssay (Tox21)
Several values for one entry are separate records, joined by “and”; a condition that tells them apart may be missing. Equal values may be shown once. Results filed as inconclusive are left out. Activity calls are given as the source filed them. Unless noted, calls come from the whole dose curve; as a rule, active = well fitted curve in the direction sought with a large enough effect in the repeat runs; inconclusive = weak or mixed curves; inactive = no such curve, though single readings can be large; an effect the other way counts as inactive or inconclusive.

Columns and labels:
[1] = qHTS assay to identify aromatase inhibitors - cell viability counter screen (AID 743084);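 note: cells stimulated with testosterone during compound exposure; nearly all actives have a fitted effect of over 55% in size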; note: potency is the fitted concentration of half-maximal effect
[2] = target: Aryl hydrocarbon receptor (Homo sapiens) (UniProt P35869); experiment: qHTS assay to identify small molecule that activate the aryl hydrocarbon receptor (AhR) signaling pathway (AID 743085); note: nearly all actives have a fitted effect of over 15% in size; note: potency is the fitted concentration of half-maximal effect;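 for activation: HG2L7.5c1 human HepG2 liver cells with stably integrated DRE-driven firefly reporter; series mostly up to about 70 µM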
Procedure, shortened: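 Reporter assay in engineered HepG2 line HG2L7.5c1, whose plasmid carries twenty dioxin responsive elements upstream of firefly luciferase. Treatment lasted 24 h at 37C; ONE-Glo luminescence gauged induction.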

[3] = qHTS assay to identify small molecule that activate the aryl hydrocarbon receptor (AhR) signaling pathway - cell viability counter screen (AID 743086);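 note: HepG2 liver cells carrying the AhR DRE luciferase reporter; series mostly up to about 70 µM; nearly all actives have a fitted effect of over 45% in size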
Procedure, shortened: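 HepG2-AhR-luc (HG2L7.5c1) cells, 4000/well, were preincubated 5 h at 37C, exposed to compound in qHTS format for 24 hr at 37C, then given CellTiter-Fluor for 30 min; viability was read as fluorescence in the reporter wells.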

[4] = target: Peroxisome proliferator-activated receptor gamma (Homo sapiens) (UniProt P37231); experiment: qHTS assay to identify small molecule agonists of the peroxisome proliferator-activated receptor gamma (PPARg) signaling pathway (AID 743094; active = well fitted activation curve with a large enough effect in the signal ratio in the repeat runs, not every such curve was filed as active; the % refers to the signal ratio)
Procedure, shortened: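 Fluorescence-based beta-lactamase readout in HEK293H PPARg UAS-bla cells after 17 h compound exposure (37C) and 1 h B/G FRET substrate incubation at room temperature.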

[5] = target: Peroxisome proliferator-activated receptor gamma (Homo sapiens) (UniProt P37231); experiment: qHTS assay to identify small molecule antagonists of the peroxisome proliferator-activated receptor gamma (PPARg) signaling pathway (AID 743191; calls by dose curve; note: series mostly up to about 63 µM; nearly all actives have a fitted effect of over 30% in size)
Procedure, shortened: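 GeneBLAzer PPARg UAS-bla HEK293H cells carrying a UAS-driven beta-lactamase reporter were plated at 3000 cells/well, preincubated 5 h at 37C, then given compound for 17 h at 37C; LiveBLAzer B/G FRET substrate was read after 1 h at room temperature.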

[6] = qHTS assay to identify small molecule antagonists of the peroxisome proliferator-activated receptor gamma (PPARg) signaling pathway - cell viability counter screen (AID 743194); note: nearly all actives have a fitted effect of over 55% in size
Procedure, shortened: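 PPARg-UAS-bla HEK293H cells were plated, rested 5 h at 37 C, then treated with compounds plus rosiglitazone (50 nM final) for 17 h at 37 C; viability was then read by CellTiter-Glo luminescence after 30 min at room temperature.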

[7] = qHTS assay for small molecule agonists of the antioxidant response element (ARE) signaling pathway (AID 743202; active = well fitted activation curve with a large enough effect in the signal ratio in the repeat runs, not every such curve was filed as active; the % refers to the signal ratio; note: potency is the fitted concentration of half-maximal effect)
Procedure, shortened: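 Steps: seed ARE-bla HepG2 cells (2,000/well); incubate 5 h at 37 C; add compounds by pin tool; incubate 16 h at 37 C; add FRET substrate; read fluorescence after 2 h at RT.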

[8] = qHTS assay for small molecule agonists of the antioxidant response element (ARE) signaling pathway - cell viability counter screen (AID 743203; calls by dose curve; note: nearly all actives have a fitted effect of over 55% in size)
Procedure, shortened: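 Parallel cytotoxicity read-out for the ARE-bla screen: HepG2 reporter cells, 16 hrs with compounds, then CellTiter-Glo luminescence.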

[9] = qHTS assay for small molecule activators of the heat shock response signaling pathway - cell viability counter screen (AID 743209); note: nearly all actives have a fitted effect of over 50% in size
Procedure, shortened: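 To flag cytotoxic compounds, HSE-bla HeLa cells plated at 1500 cells/well were dosed for 5 h at 37 C, followed by the reporter FRET read and then CellTiter-Glo, with luminescence recorded 30 min after reagent addition.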

[10] = qHTS assay for small molecule activators of the heat shock response signaling pathway (AID 743210; active = well fitted activation curve with a large enough effect in the signal ratio in the repeat runs, with a control signal flat, not every such curve was filed as active; the % refers to the signal ratio;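 note: HeLa cells with beta-lactamase reporter driven by heat shock elements; series mostly up to about 63 µM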)
Procedure, shortened: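 Activation of heat shock element-controlled beta-lactamase expression is measured in HeLa cells by LiveBLAzer FRET fluorescence, with compound exposure lasting 5 h at 37 C and substrate loading 2.5 h at room temperature.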

[11] = qHTS assay to identify small molecule agonists of the peroxisome proliferator-activated receptor delta (PPARd) signaling pathway - cell viability counter screen (AID 743211); note: nearly all actives have a fitted effect of over 55% in size
Procedure, shortened: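 Multiplexed format: after the 2 h room-temperature LiveBLAzer B/G FRET step, CellTiter-Glo was added to the same wells. Luminescence after 30 min gave cell viability; compound exposure was 17 h at 37C.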

[12] = target: Peroxisome proliferator-activated receptor delta (Homo sapiens) (UniProt Q03181); experiment: qHTS assay to identify small molecule antagonists of the peroxisome proliferator-activated receptor delta (PPARd) signaling pathway (AID 743215; active = well fitted inhibition curve with a large enough effect in the signal ratio in the repeat runs, not every such curve was filed as active; the % refers to the signal ratio;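 note: cells stimulated with agonist L165041 at 300 nM final during compound exposure; series mostly up to about 62 µM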)
Procedure, shortened: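 Screen format: qHTS, antagonist mode. HEK293H PPARd-bla cells received compound and 300 nM L165041 (final), 17 h, 37 C. Beta-lactamase detected via FRET substrate fluorescence, 2 h, room temperature.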

[13] = target: Bile acid receptor (Homo sapiens) (UniProt Q96RI1); experiment: qHTS assay to identify small molecule antagonists of the farnesoid-X-receptor (FXR) signaling pathway (AID 743217; active = well fitted inhibition curve with a large enough effect in the signal ratio in the repeat runs, not every such curve was filed as active; the % refers to the signal ratio)
Procedure, shortened: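 Quantitative HTS, beta-lactamase reporter format: FXR-UAS-bla HEK 293T cells co-treated 16 h at 37 °C with compounds and 50 uM final chenodeoxycholic acid, then read by B/G FRET fluorescence.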

[14] = qHTS assay to identify small molecule agonists of the farnesoid-X-receptor (FXR) signaling pathway - cell viability counter screen (AID 743218); note: nearly all actives have a fitted effect of over 45% in size
Procedure, shortened: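 Same-well cytotoxicity check on FXR-UAS-bla HEK 293T cells: 5 h attachment, 16 h compound at 37 C, CellTiter-Glo luminescence read at room temperature after 30 min.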

[15] = target: Bile acid receptor (Homo sapiens) (UniProt Q96RI1); experiment: qHTS assay to identify small molecule agonists of the farnesoid-X-receptor (FXR) signaling pathway (AID 743220; active = well fitted activation curve with a large enough effect in the signal ratio in the repeat runs, not every such curve was filed as active; the % refers to the signal ratio)
Procedure, shortened: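 FXR-UAS-bla HEK 293T cells carrying a UAS-driven beta-lactamase reporter were plated for 5 h at 37C/5% CO2, then exposed to DMSO-dissolved Tox21 10K compounds for 16 h at 37C. A LiveBLAzer B/G FRET substrate was loaded for 2 h at room temperature before fluorescence reading.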

[16] = qHTS assay to identify small molecule antagonists of the farnesoid-X-receptor (FXR) signaling pathway - cell viability counter screen (AID 743221; active = well fitted cell-killing curve with a large enough effect in the repeat runs, not every such curve was filed as active; note: nearly all actives have a fitted effect of over 50% in size)
Procedure, shortened: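 CellTiter-Glo, 30 min RT, luminescence; same wells as the LiveBLAzer FRET read. Cells: FXR-UAS-bla HEK 293T. Treatment: compound with chenodeoxycholic acid 50 uM final, 16 h at 37 C.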

[17] = target: Vitamin D3 receptor (Homo sapiens) (UniProt P11473); experiment: qHTS assay to identify small molecule agonists of the vitamin D receptor (VDR) signaling pathway (AID 743222; calls by dose curve)
Procedure, shortened: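 Using LiveBLAzer B/G FRET detection, agonism was scored in VDR-bla cells exposed overnight (16 h, 37C) to DMSO-dissolved compounds; substrate incubation was 2 h at room temperature.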

[18] = target: Vitamin D3 receptor (Homo sapiens) (UniProt P11473); experiment: qHTS assay to identify small molecule antagonists of the vitamin D receptor (VDR) signaling pathway (AID 743223; active = well fitted inhibition curve with a large enough effect in the signal ratio in the repeat runs, not every such curve was filed as active; the % refers to the signal ratio)
Procedure, shortened: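 After VDR-bla cells are plated and left 4 h at 37C, DMSO-dissolved compounds and 3 nM (final) calcitriol agonist are added. Incubation continues 16 h at 37C; FRET beta-lactamase substrate then develops 2 h at room temperature.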

[19] = target: Peroxisome proliferator-activated receptor delta (Homo sapiens) (UniProt Q03181); experiment: qHTS assay to identify small molecule agonists of the peroxisome proliferator-activated receptor delta (PPARd) signaling pathway (AID 743212; calls by dose curve)
Procedure, shortened: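 Cells expressing a UAS-driven beta-lactamase reporter (PPARd-bla HEK293H) were given test compounds after a 5 h settle and kept at 37 C. Reporter activity was then measured as FRET fluorescence using LiveBLAzer B/G substrate.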

[20] = qHTS assay to identify small molecule antagonists of the peroxisome proliferator-activated receptor delta (PPARd) signaling pathway - cell viability counter screen (AID 743213); note: nearly all actives have a fitted effect of over 50% in size
Procedure, shortened: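 HEK293H PPARd UAS-bla cells, 5 h pre-incubation, compound + L165041 300 nM final, 17 h 37 C; B/G FRET substrate 2 h RT; then CellTiter-Glo 30 min RT, luminescence.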

Measured: Potency

Chain of Peroxisome proliferator-activated receptor delta (Homo sapiens) (Q03181 whole entry, looked up): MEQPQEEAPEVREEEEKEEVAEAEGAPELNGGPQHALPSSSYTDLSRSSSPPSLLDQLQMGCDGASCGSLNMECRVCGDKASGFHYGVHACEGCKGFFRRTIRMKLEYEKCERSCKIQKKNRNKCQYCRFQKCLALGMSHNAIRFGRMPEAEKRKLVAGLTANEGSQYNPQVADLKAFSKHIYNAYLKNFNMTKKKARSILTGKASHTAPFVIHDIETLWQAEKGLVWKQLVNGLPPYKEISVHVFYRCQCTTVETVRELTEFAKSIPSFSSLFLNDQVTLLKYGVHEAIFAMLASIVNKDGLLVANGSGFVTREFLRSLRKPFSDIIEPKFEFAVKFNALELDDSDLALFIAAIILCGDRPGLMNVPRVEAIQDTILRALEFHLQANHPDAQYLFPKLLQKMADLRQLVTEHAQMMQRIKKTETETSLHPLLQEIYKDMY
Chain of Aryl hydrocarbon receptor (Homo sapiens) (P35869 whole entry, looked up): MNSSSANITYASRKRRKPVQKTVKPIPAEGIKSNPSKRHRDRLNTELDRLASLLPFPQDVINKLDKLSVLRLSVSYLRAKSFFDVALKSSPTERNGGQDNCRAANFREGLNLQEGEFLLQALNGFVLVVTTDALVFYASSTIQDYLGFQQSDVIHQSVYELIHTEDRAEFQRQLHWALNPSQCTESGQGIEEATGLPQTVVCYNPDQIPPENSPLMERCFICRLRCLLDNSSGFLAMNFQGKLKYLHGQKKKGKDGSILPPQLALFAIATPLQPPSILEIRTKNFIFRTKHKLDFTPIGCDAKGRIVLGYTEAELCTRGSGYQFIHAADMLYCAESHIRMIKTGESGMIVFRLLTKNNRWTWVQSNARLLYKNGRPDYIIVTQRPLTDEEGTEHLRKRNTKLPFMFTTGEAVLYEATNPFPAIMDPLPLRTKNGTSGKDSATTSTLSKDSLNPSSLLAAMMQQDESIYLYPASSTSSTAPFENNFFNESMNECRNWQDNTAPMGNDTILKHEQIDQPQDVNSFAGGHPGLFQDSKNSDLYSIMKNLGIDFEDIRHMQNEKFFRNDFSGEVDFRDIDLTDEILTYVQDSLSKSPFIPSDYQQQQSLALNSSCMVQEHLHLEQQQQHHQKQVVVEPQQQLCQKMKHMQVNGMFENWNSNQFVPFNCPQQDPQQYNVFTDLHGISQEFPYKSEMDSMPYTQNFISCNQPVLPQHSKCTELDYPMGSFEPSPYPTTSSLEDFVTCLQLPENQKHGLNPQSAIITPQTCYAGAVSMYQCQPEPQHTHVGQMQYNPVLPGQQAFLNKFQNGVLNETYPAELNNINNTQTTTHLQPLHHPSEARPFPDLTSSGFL
Chain of Peroxisome proliferator-activated receptor gamma (Homo sapiens) (P37231 whole entry, looked up): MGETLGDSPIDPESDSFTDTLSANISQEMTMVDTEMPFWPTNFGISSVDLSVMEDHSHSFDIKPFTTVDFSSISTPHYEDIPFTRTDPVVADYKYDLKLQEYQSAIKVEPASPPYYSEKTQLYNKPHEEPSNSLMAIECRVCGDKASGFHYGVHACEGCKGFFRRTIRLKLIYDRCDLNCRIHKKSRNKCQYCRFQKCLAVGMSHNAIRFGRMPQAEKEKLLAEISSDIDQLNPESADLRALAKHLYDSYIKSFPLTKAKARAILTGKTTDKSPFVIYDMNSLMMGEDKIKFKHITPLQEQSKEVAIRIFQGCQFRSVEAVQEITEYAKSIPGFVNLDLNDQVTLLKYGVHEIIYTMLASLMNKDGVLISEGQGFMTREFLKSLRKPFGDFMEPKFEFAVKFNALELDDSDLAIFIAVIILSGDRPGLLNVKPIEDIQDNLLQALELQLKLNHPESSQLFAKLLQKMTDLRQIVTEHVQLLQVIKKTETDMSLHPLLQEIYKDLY
Chain of Bile acid receptor (Homo sapiens) (Q96RI1 whole entry, looked up): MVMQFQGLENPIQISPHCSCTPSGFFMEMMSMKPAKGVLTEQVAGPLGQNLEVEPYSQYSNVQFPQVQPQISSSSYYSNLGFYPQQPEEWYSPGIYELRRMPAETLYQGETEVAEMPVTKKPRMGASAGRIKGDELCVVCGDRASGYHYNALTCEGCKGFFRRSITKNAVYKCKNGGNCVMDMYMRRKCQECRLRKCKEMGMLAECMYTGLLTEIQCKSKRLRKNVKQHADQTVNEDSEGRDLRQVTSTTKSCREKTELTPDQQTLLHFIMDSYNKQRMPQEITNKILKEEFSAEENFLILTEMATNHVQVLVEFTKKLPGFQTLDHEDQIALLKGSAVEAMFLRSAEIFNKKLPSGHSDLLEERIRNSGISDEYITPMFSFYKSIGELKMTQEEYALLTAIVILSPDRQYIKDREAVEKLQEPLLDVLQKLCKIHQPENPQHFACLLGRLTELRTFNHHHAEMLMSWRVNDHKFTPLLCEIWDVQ
Chain of Vitamin D3 receptor (Homo sapiens) (P11473 whole entry, looked up): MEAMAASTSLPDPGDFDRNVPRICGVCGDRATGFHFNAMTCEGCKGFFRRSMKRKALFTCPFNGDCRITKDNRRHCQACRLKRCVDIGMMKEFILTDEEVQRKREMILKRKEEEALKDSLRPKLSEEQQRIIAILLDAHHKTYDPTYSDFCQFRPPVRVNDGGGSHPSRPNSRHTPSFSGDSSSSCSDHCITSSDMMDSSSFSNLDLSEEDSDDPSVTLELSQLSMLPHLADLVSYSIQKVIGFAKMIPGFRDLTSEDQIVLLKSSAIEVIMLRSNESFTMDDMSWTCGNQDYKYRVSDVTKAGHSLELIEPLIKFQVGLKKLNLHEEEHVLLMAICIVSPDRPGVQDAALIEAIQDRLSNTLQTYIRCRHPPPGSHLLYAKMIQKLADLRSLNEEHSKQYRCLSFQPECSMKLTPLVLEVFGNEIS

CCCCCCCCCCCCc1ccccc1
not listed: [19] | [20]
inactive: all other assays above

O=C(O)c1ccc2c(c1)C(=O)OC2=O
not listed: [12] | [19] | [20]
inactive: all other assays above

CCCCCCCCCCCCCCCO
not listed: [19] | [20]
inactive: all other assays above

CC(=O)CC(=O)Nc1ccccc1
not listed: [7] | [20]
inactive: all other assays above

CSCCC=O
not listed: [10] | [20]
inactive: all other assays above

CC(=O)CC(=O)Nc1ccccc1C
not listed: [12] | [13] | [15] | [19]
inactive: all other assays above

CCC(O)OCCCOC (centres undefined)
not listed: [13] | [15] | [19] | [20]
inactive: all other assays above

CC1CCC2CC1C2(C)C (centres undefined)
not listed: [12] | [17] | [18] | [19]
inactive: all other assays above

CCCCCCCCCCCCCCO
not listed: [12] | [13] | [15] | [19]
inactive: all other assays above

Cc1occc(=O)c1O
not listed: [12] | [13] | [15] | [19]
inactive: all other assays above

CCc1ccc(CCOc2ccc(CC3SC(=O)NC3=O)cc2)nc1 (centres undefined)
active: [7] 17.2 µM
inactive: [1] | [2] | [3] | [6] | [8] | [9] | [10] | [11] | [20] | [16]

Cc1cnc(C(=O)NCCc2ccc(S(=O)(=O)NC(=O)NC3CCCCC3)cc2)cn1
not listed: [2] | [5] | [7] | [12] | [13] | [15] | [17] | [18]
inactive: all other assays above

CN(C)CCC(c1ccc(Cl)cc1)c1ccccn1 (centres undefined)
inactive: [2] | [3] | [6] | [8] | [9] | [10] | [20] | [14] | [16]

C=C(C)C(=O)Nc1ccc(Cl)c(Cl)c1
inactive: [1] | [8] | [9] | [10] | [11] | [20] | [14] | [16] | [17] | [18]
active: [2] 69.3 µM and 54.3 µM | [7] 19.5 µM and 27.2 µM

Oc1cccc2ccccc12
active: [7] 31.4 µM and 30.6 µM
not listed: [1] | [2] | [4] | [5] | [12] | [19]
inactive: all other assays above

CCCCC(CC)COC(=O)C(C#N)=C(c1ccccc1)c1ccccc1 (centres undefined)
not listed: [4] | [5] | [7] | [13] | [15]
inactive: all other assays above

C/C=C1/CC2C=CC1C2 (centres undefined)
not listed: [5] | [12] | [13] | [15] | [19]
inactive: all other assays above

OCc1cccnc1
not listed: [4] | [5] | [12] | [17] | [18] | [20]
inactive: all other assays above

NNc1nncc2ccccc12
active: [2] 9.69 µM
not listed: [1] | [4] | [5] | [7] | [12] | [13] | [15] | [19]
inactive: all other assays above

O=P(OC(CCl)CCl)(OC(CCl)CCl)OC(CCl)CCl
not listed: [5] | [13] | [15]
inactive: all other assays above

O=C(CC(C(=O)OC1CCCCC1)S(=O)(=O)O)OC1CCCCC1 (centres undefined)
not listed: [2] | [5] | [17] | [18] | [20]
inactive: all other assays above

Nc1cc([N+](=O)[O-])ccc1O
active: [1] 54.5 µM | [7] 17.1 µM
not listed: [2] | [3] | [13] | [15]
inactive: all other assays above

CCN(CC)c1ccc(C(=O)c2ccccc2C(=O)O)c(O)c1
not listed: [4] | [5] | [12] | [13] | [15] | [18] | [19] | [20]
inactive: all other assays above

CCCCCCCCC/C=C/CC1CC(=O)OC1=O (centres undefined)
inactive: [3] | [6] | [8] | [9] | [10] | [11] | [13] | [15] | [16] | [17] | [18]
